PubChem BioAssay
Active and inactive are the calls of the source. Unless noted, no rule for the calls is given here.

How the values were obtained:
[1] = compounds binding Alexa647 anti-His antibody – biochemical, small-molecule microarray, 635 nm fluorescence, artefact control for SMM control protein annotation, primary screen (AID 1128); conditions: higher = more signal;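 also: score merges feature fluorescence with signal-to-noise for each printed compound spot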
[2] = system: Human papillomavirus type 1a E7 protein (residues 1-88); assay: HPV1a E7 small-molecule binders, primary screen, biochemical, small-molecule microarray, residues 1-88, 635 nm (AID 1129); conditions: small-molecule microarray binding, fluorescence 635 nm; higher = more signal
[3] = target: Focal adhesion kinase 1 (Homo sapiens) (UniProt Q05397); assay: PTK2 protein binding on printed compound slides – biochemical, small-molecule microarray, 635/667 nm fluorescence, BSA, DTT, primary screen (AID 1130); conditions: 635 nm fluorescence, higher = more signal;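 also: composite of spot emission at 667 nm and signal to noise over triplicate slides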
Chain of Focal adhesion kinase 1 (Homo sapiens) (Q05397 whole entry, looked up): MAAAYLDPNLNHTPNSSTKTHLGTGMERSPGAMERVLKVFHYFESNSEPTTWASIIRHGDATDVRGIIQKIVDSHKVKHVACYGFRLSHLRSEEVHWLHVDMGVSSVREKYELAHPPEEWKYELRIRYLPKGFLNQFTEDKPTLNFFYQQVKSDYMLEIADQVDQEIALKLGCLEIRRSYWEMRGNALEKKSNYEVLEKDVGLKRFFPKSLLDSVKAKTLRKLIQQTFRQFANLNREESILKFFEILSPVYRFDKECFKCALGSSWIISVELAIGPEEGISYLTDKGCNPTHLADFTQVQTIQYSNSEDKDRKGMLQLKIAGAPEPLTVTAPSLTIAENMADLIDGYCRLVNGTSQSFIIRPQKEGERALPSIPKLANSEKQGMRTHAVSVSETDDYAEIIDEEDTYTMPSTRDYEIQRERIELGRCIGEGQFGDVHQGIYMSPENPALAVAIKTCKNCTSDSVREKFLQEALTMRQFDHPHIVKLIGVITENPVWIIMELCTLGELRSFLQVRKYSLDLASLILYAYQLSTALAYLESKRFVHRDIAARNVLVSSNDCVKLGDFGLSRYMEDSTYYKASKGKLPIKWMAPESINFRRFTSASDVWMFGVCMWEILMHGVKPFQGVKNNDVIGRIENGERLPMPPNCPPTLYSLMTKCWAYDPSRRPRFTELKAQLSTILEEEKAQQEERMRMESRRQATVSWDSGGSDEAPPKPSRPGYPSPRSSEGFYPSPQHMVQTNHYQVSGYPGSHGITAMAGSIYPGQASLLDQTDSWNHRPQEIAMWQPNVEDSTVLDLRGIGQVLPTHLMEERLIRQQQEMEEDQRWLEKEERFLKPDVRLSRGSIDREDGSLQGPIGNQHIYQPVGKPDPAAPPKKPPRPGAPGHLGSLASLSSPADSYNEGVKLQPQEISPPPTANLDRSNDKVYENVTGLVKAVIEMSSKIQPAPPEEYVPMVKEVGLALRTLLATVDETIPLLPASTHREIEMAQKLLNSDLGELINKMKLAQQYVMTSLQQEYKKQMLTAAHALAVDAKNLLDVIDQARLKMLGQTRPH

[4] = system: Fibrinogen (Alexa647-labelled); assay: Alexa647-fibrinogen binding to printed small molecules – biochemical, small-molecule microarray, 635/667 nm fluorescence, artefact control for SMM control-protein annotation, profiling panel (AID 1131); conditions: fibrinogen-A647 binding fluorescence, higher = more signal;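 also: z-score merges 667 nm fluorescence with per-spot signal-to-noise over triplicate slides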
[5] = target: Follistatin (Homo sapiens) (UniProt P19883); assay: FST protein binding to printed compounds – biochemical, small-molecule microarray, 635/667 nm fluorescence, primary screen (AID 1132); conditions: 635 nm fluorescence, higher = more signal
Chain of Follistatin (Homo sapiens) (P19883 whole entry, looked up): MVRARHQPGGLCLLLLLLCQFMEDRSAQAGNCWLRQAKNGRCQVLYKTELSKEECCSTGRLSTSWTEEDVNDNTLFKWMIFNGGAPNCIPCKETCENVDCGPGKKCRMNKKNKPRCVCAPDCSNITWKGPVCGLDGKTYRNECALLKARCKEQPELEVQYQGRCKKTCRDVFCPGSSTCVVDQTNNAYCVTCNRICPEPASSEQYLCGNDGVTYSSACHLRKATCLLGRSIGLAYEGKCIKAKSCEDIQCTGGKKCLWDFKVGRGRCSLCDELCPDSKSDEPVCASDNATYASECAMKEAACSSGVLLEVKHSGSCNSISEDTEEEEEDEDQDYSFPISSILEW

[6] = target: Fibroblast growth factor 2 (Homo sapiens) (UniProt P09038); assay: basic fibroblast growth factor binding to printed compounds – biochemical, small-molecule microarray, 635/667 nm fluorescence, primary screen (AID 1133); conditions: FGF2, fluorescence 635/667, higher = more signal
Chain of Fibroblast growth factor 2 (Homo sapiens) (P09038 whole entry, looked up): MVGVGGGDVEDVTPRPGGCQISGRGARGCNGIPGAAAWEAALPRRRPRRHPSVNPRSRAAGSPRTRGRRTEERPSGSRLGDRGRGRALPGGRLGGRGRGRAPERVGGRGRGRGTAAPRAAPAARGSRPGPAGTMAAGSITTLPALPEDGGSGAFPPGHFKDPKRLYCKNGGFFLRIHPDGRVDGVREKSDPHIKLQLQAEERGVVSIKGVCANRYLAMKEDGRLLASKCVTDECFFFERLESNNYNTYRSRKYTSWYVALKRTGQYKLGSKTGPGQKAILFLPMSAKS

[7] = JC-1 mitochondrial potential readout, lung cancer cells – cell-based, A549, JC-1 fluorescence, basal, 24 h, 100 nL, profiling panel (AID 1138); conditions: higher = more signal;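 also: A549 lung adenocarcinoma cells under basal conditions with no added stimulus; test concentration not given here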
[8] = system: Lefty1; assay: Lefty1 protein binding to printed compounds – biochemical, small-molecule microarray, 635/667 nm fluorescence, primary screen (AID 1139); conditions: fluorescence 635/667, higher = more signal
[9] = system: wheat germ agglutinin (Triticum aestivum), Alexa647-labelled; assay: Alexa647-WGA lectin binding to printed small molecules – biochemical, small-molecule microarray, 635/667 nm fluorescence, artefact control for SMM control-protein annotation, profiling panel (AID 1140); conditions: WGA-A647 binding, 635 nm fluorescence, higher = more signal;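 also: score merges 667 nm feature emission with signal to noise over triplicate slides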
[10] = target: Luciferin 4-monooxygenase (Photinus pyralis) (UniProt P08659); assay: inhibition of purified Photinus pyralis luciferase – biochemical, luminescence, purified enzyme, 2006 set, primary screen (AID 1141); conditions: purified firefly luciferase, SteadyGlo luminescence, 30 min; higher = more signal, called active from +8 up or from −8 down;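 also: cell-free assay with purified firefly luciferase at 100 ng per well in PBS; test concentration not given here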
Chain of Luciferin 4-monooxygenase (Photinus pyralis) (P08659 whole entry, looked up): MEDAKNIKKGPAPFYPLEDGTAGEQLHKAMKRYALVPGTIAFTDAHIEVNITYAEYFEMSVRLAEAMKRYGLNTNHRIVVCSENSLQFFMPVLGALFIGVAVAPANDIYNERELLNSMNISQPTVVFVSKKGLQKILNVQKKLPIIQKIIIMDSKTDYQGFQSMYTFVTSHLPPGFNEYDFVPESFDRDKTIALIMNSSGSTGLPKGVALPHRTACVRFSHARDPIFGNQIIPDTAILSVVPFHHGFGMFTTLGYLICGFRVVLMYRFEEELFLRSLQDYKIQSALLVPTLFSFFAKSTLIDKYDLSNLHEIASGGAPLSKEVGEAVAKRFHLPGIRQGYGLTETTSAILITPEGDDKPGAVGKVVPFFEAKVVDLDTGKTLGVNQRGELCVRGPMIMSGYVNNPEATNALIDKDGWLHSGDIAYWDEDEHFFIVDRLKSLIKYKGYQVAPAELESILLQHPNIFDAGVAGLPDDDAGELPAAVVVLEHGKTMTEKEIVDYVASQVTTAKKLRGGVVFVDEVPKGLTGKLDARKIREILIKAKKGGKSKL

[11] = system: Wnt5a (protein binding on small-molecule microarray); assay: small molecules binding Wnt5a protein – biophysical, small-molecule microarray, 635/667 nm fluorescence, primary screen (AID 1142); conditions: 635 nm fluorescence, higher = more signal;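 also: fluorescence read at 667 nm with signal to noise per printed feature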
[12] = ATP-based viability of Huh7 replicon cells – cell-based, CellTiter-Glo luminescence, basal, 48 h, cytotoxicity control for HCV replication inhibitor project, primary screen (AID 1143); conditions: higher = more signal, called active from +8 up or from −8 down;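 also: Huh7 hepatoma cells carrying a hepatitis C replication reporter with no stimulus; test concentration not given here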
[13] = Pseudomonas biofilm growth suppression – PAO1 strain, BacTiter-Glo luminescence, LB-PBS, primary screen (AID 1144); conditions: P. aeruginosa PAO1 biofilm, 12 h, higher = more signal
[14] = basal CRE-LacZ reporter activity in PC12 – cell-based, unstimulated, primary screen (AID 1145); conditions: no forskolin, luminescence, 4.5 h, higher = more signal, called active from +8 up or from −8 down
[15] = forskolin-driven CRE-LacZ activity in PC12 – cell-based, CRE-LacZ reporter, forskolin-stimulated, primary screen (AID 1146); conditions: luminescence, 4.5 h, higher = more signal, called active from +8 up or from −8 down;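 also: PC12 cells with 6xCRE LacZ reporter stimulated by forskolin 10 µM; beta-galactosidase reporter signal reflecting CREB driven transcription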
[16] = target: Streptavidin (Streptomyces avidinii) (UniProt P22629); assay: compounds binding control protein streptavidin – biophysical, small-molecule microarray, 635/667 nm fluorescence, artefact control for SMM compound annotation, primary screen (AID 1147); conditions: higher = more signal;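 also: signal reflects streptavidin binding to arrayed compounds as a control protein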
Chain of Streptavidin (Streptomyces avidinii) (P22629 whole entry, looked up): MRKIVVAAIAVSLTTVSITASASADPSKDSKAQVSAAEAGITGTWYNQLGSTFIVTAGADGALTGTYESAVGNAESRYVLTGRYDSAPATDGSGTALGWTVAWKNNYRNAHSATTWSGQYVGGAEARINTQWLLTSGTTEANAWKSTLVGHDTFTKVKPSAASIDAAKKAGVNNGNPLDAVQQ

[17] = probe aInhba binding on compound microarray – biochemical, small-molecule microarray, 635/667 nm fluorescence, primary screen (AID 1148); conditions: higher = more signal;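 also: score merges 667nm spot fluorescence with signal-to-noise for antibody binding to printed compounds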
[18] = target: Torsin-1A (Homo sapiens) (UniProt O14656); assay: TOR1A wild-type binding on microarray – cell lysate, small-molecule microarray, lysate, 635/667 nm, primary screen (AID 1149); conditions: COS7 hTOR1A-WT lysate, 635 nm fluorescence, higher = more signal
Chain of Torsin-1A (Homo sapiens) (O14656 whole entry, looked up): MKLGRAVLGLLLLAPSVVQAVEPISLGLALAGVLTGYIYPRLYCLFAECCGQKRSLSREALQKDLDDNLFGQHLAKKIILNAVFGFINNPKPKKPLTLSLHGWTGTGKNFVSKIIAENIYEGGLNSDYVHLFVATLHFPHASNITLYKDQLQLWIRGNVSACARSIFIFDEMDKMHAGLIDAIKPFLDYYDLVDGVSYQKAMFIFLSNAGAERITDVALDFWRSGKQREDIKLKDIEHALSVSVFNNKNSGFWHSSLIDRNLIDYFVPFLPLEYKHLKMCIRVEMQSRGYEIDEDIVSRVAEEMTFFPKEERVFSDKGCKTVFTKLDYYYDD

[19] = target: Torsin-1A (Homo sapiens) (UniProt O14656); assay: torsin A mutant lysate binding on microarrays – cell lysate, small-molecule microarray, COS7 lysate, 635/667 nm fluorescence, primary screen (AID 1150); conditions: COS7 hTOR1A mutant lysate, 635 nm fluorescence, higher = more signal;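 also: score pools 667 nm emission and signal to noise measuring lysate protein binding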
[20] = system: Sonic hedgehog protein (Shh); assay: Sonic hedgehog microarray binding compounds – biochemical, small-molecule microarray, 635/667 nm fluorescence, primary screen (AID 1151); conditions: 635 nm fluorescence, higher = more signal;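 also: Shh protein binding to compounds spotted on small-molecule microarray slides; score combines spot fluorescence intensity with signal-to-noise across triplicate slides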

Compound | composite z-score [1] | composite z-score [2] | composite z-score [3] | composite z-score [4] | composite z-score [5] | composite z-score [6] | z-score [7] | composite z-score [8] | composite z-score [9] | z-score [10] | composite z-score [11] | z-score [12] | z-score [13] | z-score [14] | z-score [15] | composite z-score [16] | composite z-score [17] | composite z-score [18] | composite z-score [19] | composite z-score [20]
CC(C)(C)OC(=O)CC[C@]1(C(=O)N2CCCCC2)N=C(c2ccc(OCCCO)cc2)O[C@H]1c1ccccc1CN=[N+]=[N-] | 3.05 | 1.21 | 0.72 | 0.978 | 1.4 | 1.42 | 2.94 | 0.675 | 1.09 | -3.56 (inactive) | 1.13 | -3.42 (inactive) | -0.596 (inactive) | 0.927 (inactive) | -0.707 (inactive) | 0.835 | 0.927 | 0.635 | 1.17 | 0.251
O=C1O[C@H](c2ccccc2)[C@H](c2ccccc2)N2[C@H]1[C@@H](C(=O)N1CCN(c3ncccn3)CC1)[C@]1(C(=O)Nc3ccc(C#CCCO)cc31)[C@H]2c1ccc(OCCO)cc1 | 2.06 | 1.2 | 0.372 | 0.934 | 1.36 | 0.597 | -0.756 | 1.57 | 0.772 | -0.713 (inactive) | 1.02 | 0.505 (inactive) | -0.339 (inactive) | -0.471 (inactive) | 0.344 (inactive) | 1.19 | 0.221 | 0.949 | 0.938 | 1.39
C=C(COC)C(=O)CC[C@H](OC(=O)c1ccccc1-c1ccccc1C(=O)O)c1ccc(OCCO)cc1 | 2.56 | 1.08 | 0.033 | 0.879 | 1.42 | 1.35 | -0.66 | 1.59 | 0.564 | -2.22 (inactive) | 0.314 | -0.0319 (inactive) | -0.623 (inactive) | 2.19 (inactive) | -0.42 (inactive) | -0.237 | 0.0906 | 2.29 | 0.383 | 1.81
COc1ccc(C(=O)Nc2ccc3c(c2)[C@]2(O[C@@H](CCO)[C@H]([Si](C)(C)c4ccc(OC)cc4)[C@H]2C)C(=O)N3Cc2ccccc2)cc1 | -0.155 | 0.809 | 0.411 | 0.491 | 1.39 | 0.827 | 0.168 | 1.26 | 0.161 | -0.777 (inactive) | 0.476 | -8.09 (active) | -1.18 (inactive) | 1.82 (inactive) | -0.606 (inactive) | 0.328 | -0.0209 | 0.816 | 0.671 | 1.83
[N-]=[N+]=Nc1ccccc1[C@@H]1OC(c2ccc(OCCCO)cc2)=N[C@]1(CCS(=O)(=O)c1ccccc1)C(=O)NCc1ccccc1 | 1.13 | 0.742 | 1.03 | 0.982 | 1.3 | 1.06 | 0.27 | -0.141 | 1.2 | -11.9 (active) | 0.554 | -1.97 (inactive) | 0.156 (inactive) | -0.744 (inactive) | -0.653 (inactive) | 1.3 | 0.293 | 1.53 | 1.29 | 0.565
C=C(/C(=C/C[C@@H](OC(C)=O)c1ccccc1OCCO)c1cnc2ccccc2c1)C(C)C | 0.119 | -0.198 | 0.0328 | -0.571 | 1.17 | 1.48 | -0.111 | 1.58 | 1.05 | -0.557 (inactive) | 0.515 | -1.35 (inactive) | 0.362 (inactive) | 10.8 (active) | 0.982 (inactive) | -0.02 | 0.167 | 0.72 | 0.0714 | 1.81
COC(=O)c1ccc(OC)c(/C=C\CC(CCc2ccccc2)OC(=O)c2ccncc2)c1 (stereo not given) | 0.499 | -0.235 | -0.21 | -0.358 | 1.45 | 1.23 | 1.38 | 1.01 | 0.334 | -0.912 (inactive) | -0.272 | -1.66 (inactive) | 1.02 (inactive) | 1.75 (inactive) | 0.455 (inactive) | 0.925 | -0.404 | 0.175 | 0.092 | 1.25
C=CCC(OC(C)=O)[C@@H]1[C@@H](N(Cc2cccc3ccccc23)C(=O)Cc2ccc(F)cc2)c2cc(OCCCO)ccc2N1C(=O)Cc1ccc(OC)cc1 (stereo not given in full) | -0.241 | -0.0072 | -0.142 | 0.766 | 0.532 | -0.109 | -0.189 | 0.391 | 0.672 | 0.678 (inactive) | -0.0124 | -0.627 (inactive) | -0.945 (inactive) | -0.579 (inactive) | -0.374 (inactive) | 0.227 | -0.102 | -0.149 | -0.137 | 0.309
C[N+](C)(C)CCCC[C@@H]1NC(=O)[C@H]2C[C@@H](C(=O)NCCCCCCN)[C@@H](c3cccc(OCCO)c3)N2C1=O | 0.711 | 1.21 | 0.209 | 0.704 | 1.4 | 1.51 | -0.798 | 1.67 | 1.13 | 0.815 (inactive) | 0.693 | 0.0395 (inactive) | 0.406 (inactive) | -0.809 (inactive) | -0.254 (inactive) | 1.65 | 0.794 | 1.33 | 1.25 | 2.04
CCCc1cc2c(n1Cc1ccc(OC)cc1)C(C)C1CN(C(=O)c3ccccc3)C(C)(C(=O)OC)C21 (stereo not given) | 2.74 | 1.24 | 1.56 | 1.01 | 0.0092 | -1.19 | 0.788 | -0.515 | 1.47 | 0.062 (inactive) | 0.562 | -3.08 (inactive) | 0.393 (inactive) | 0.207 (inactive) | 1.52 (inactive) | 1.95 | 0.297 | 0.0326 | 0.773 | 0.0704
